Reference: PubChem BioAssay (NCI)
About 83,000 compounds went through this panel and 20% of them were active in at least one assay; those are over-represented in the sample as a whole.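 Activity criterion: percent growth below 10, measured after cells in 96-well plates were exposed to a single compound concentration for 48 hours.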 Active and inactive are the calls of the source.

Assays:
Test in all cases: NCI-60 one-dose screen, 48 h (100 = growth as untreated, 0 = no growth, -100 = all killed)
Conditions in all cases: 10 µM unless noted
DU-145 prostate = test system: DU-145 prostate
K-562 leukemia = test system: K-562 leukemia
MALME-3M melanoma = test system: MALME-3M melanoma
MDA-MB-231 breast = test system: MDA-MB-231 breast
RXF 393 renal = test system: RXF 393 renal
SF-268 CNS = test system: SF-268 CNS
SF-295 CNS = test system: SF-295 CNS
SF-539 CNS = test system: SF-539 CNS
UACC-257 melanoma = test system: UACC-257 melanoma
M14 melanoma = test system: M14 melanoma

Measured: growth

Cc1ccc(C(=O)Nc2ccc(CN3CCN(C)CC3)c(C(F)(F)F)c2)cc1C#Cc1cnc(N)c2ccccc12
active: DU-145 prostate -89.3% | K-562 leukemia -23.5% | MALME-3M melanoma -59.9% | MDA-MB-231 breast -63.4% | RXF 393 renal -75.5% | SF-268 CNS 1.65% | SF-295 CNS -35.9% | SF-539 CNS -84.8% | UACC-257 melanoma -50.3% | M14 melanoma -76.7%

O=S(=O)(Nc1ccc(Br)cc1)c1ccc(-c2cnc(C3CC3)o2)cc1
active: SF-539 CNS 3.63%
inactive: DU-145 prostate 38.1% | K-562 leukemia 11.3% | MALME-3M melanoma 44.4% | MDA-MB-231 breast 35.2% | RXF 393 renal 10.4% | SF-268 CNS 39.9% | SF-295 CNS 28.9% | UACC-257 melanoma 66.1% | M14 melanoma 18.1%

Cc1ccc(C23CCC(=O)N2CCc2cncn23)cc1 (stereo not given)
inactive: DU-145 prostate 105% | K-562 leukemia 112% | MALME-3M melanoma 109% | MDA-MB-231 breast 113% | RXF 393 renal 87% | SF-268 CNS 114% | SF-295 CNS 102% | SF-539 CNS 101% | UACC-257 melanoma 100% | M14 melanoma 101%

O=C(/C=C/c1cccc([N+](=O)[O-])c1)c1ccc(Nc2nc(Nc3ccc(F)cc3)nc(Nc3ccc(Cl)cc3)n2)cc1
inactive: DU-145 prostate 106% | K-562 leukemia 70% | MALME-3M melanoma 105% | MDA-MB-231 breast 92.2% | SF-268 CNS 93.8% | SF-295 CNS 84.8% | SF-539 CNS 106% | UACC-257 melanoma 100% | M14 melanoma 92.5%
active: RXF 393 renal 3.04%

Cc1[nH]c(C(=O)Nc2ccc(C(N)=O)cc2OC(C)C)c(Cl)c1Cl
inactive: DU-145 prostate 101% | K-562 leukemia 79.9% | MALME-3M melanoma 101% | MDA-MB-231 breast 91.4% | RXF 393 renal 133% | SF-268 CNS 97.5% | SF-295 CNS 104% | SF-539 CNS 92.8% | UACC-257 melanoma 106% | M14 melanoma 108%

O=c1c(/C=C/c2c(O)ccc3ccccc23)nnc2sc(-c3cccc([N+](=O)[O-])c3)nn12
inactive: DU-145 prostate 44.1% | K-562 leukemia 50.9% | MALME-3M melanoma 72.9% | MDA-MB-231 breast 30.8% | RXF 393 renal 74.5% | SF-268 CNS 40.4% | SF-295 CNS 43.8% | SF-539 CNS 53.2% | UACC-257 melanoma 54.6% | M14 melanoma 52.3%

COc1cc2c(c(OC)c1OC)CCC(c1cccc(C(=O)Nc3ccc([N+](=O)[O-])cc3)c1)O2 (stereo not given)
inactive: DU-145 prostate 57% | K-562 leukemia 21.8% | MALME-3M melanoma 68.3% | MDA-MB-231 breast 37.1% | RXF 393 renal 69.8% | SF-268 CNS 59.3% | SF-295 CNS 39.8% | SF-539 CNS 76.2% | UACC-257 melanoma 50.9% | M14 melanoma 30.7%

COC(=O)[C@@H](Cc1c[nH]c2ccccc12)NC(=O)[C@H](Cc1ccccc1)NCc1ccncc1
inactive: DU-145 prostate 108% | K-562 leukemia 102% | MALME-3M melanoma 86.5% | MDA-MB-231 breast 93.2% | RXF 393 renal 103% | SF-268 CNS 96.9% | SF-295 CNS 106% | SF-539 CNS 103% | UACC-257 melanoma 79.4% | M14 melanoma 103%

CC(=O)O[C@H]1C[C@@]2(C)[C@@H](C[C@@H](O)[C@H]3[C@@]4(C)CC[C@H](N5CCCC5)[C@@H](C)[C@@H]4CC[C@@]32C)/C1=C(\CCC=C(C)C)C(=O)O
inactive: DU-145 prostate 105% | K-562 leukemia 14.8% | MALME-3M melanoma 95.6% | MDA-MB-231 breast 109% | RXF 393 renal 98.9% | SF-268 CNS 98.9% | SF-295 CNS 96.3% | SF-539 CNS 96.1% | UACC-257 melanoma 98.1% | M14 melanoma 92.2%

COc1ccc(-c2nc3cc(C(=O)NC4CCCCC4)ccc3n2C2CCCCC2)cc1
inactive: DU-145 prostate 99.7% | K-562 leukemia 49.5% | MALME-3M melanoma 95.8% | MDA-MB-231 breast 101% | RXF 393 renal 100% | SF-268 CNS 91.7% | SF-295 CNS 78.3% | SF-539 CNS 88% | UACC-257 melanoma 104% | M14 melanoma 88.7%

CC1=C(C(=O)c2ccccc2)C(c2ccc3c(c2)OCO3)NC(=S)N1 (stereo not given)
inactive: DU-145 prostate 78.7% | K-562 leukemia 24.6% | MALME-3M melanoma 54.5% | MDA-MB-231 breast 79.1% | RXF 393 renal 59.5% | SF-268 CNS 75.8% | SF-295 CNS 51.2% | SF-539 CNS 36.4% | UACC-257 melanoma 57.2% | M14 melanoma 34.6%

c1ccc(-c2cn3nc(-c4c[nH]c5ccccc45)sc3n2)cc1
inactive: DU-145 prostate 98% | K-562 leukemia 42.4% | MALME-3M melanoma 62.6% | MDA-MB-231 breast 76.5% | RXF 393 renal 97.4% | SF-268 CNS 94.4% | SF-295 CNS 83.7% | SF-539 CNS 85.5% | UACC-257 melanoma 83.2% | M14 melanoma 71.1%

CN1CCN(Cn2nc(-c3cc(Cl)cc(Cl)c3Cl)oc2=S)CC1
inactive: DU-145 prostate 108% | K-562 leukemia 68.8% | MALME-3M melanoma 101% | MDA-MB-231 breast 94.4% | RXF 393 renal 99.5% | SF-268 CNS 109% | SF-295 CNS 87.7% | SF-539 CNS 106% | UACC-257 melanoma 77.8% | M14 melanoma 107%

Cn1ccnc1C(=O)/C=C/c1ccc(C(=O)Nc2c(F)c(F)c(F)c(F)c2F)cc1
active: K-562 leukemia 1.03% | MDA-MB-231 breast 7.97% | RXF 393 renal -52% | SF-268 CNS 3.53% | SF-539 CNS -69.9%
inactive: DU-145 prostate 12.3% | MALME-3M melanoma 80.9% | SF-295 CNS 18.2% | UACC-257 melanoma 73.7% | M14 melanoma 19.2%
